Compounds with a hit are over-represented: about 21% of the library has one in this group of screens.
HCV inhibitor: HCV inhibition; Huh7.5.1 HCVcc-Cre infection, luciferase reporter, 44 h; Potency, µM (top dose mostly 41.8 µM), usual class: inhibitors; 340,000 compounds, 3.4% hits
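After 44 h co-culture of compound, cells and HCVcc-Cre (~0.5 moi), substrate is added for 15 min at room temperature and luciferase measured over 15 sec. Cells were seeded at 1,000/well and pre-cultured 4 h.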
Shiga inhibitor: blocks Shiga toxin action in Vero cells; 290,000 compounds, 9.2% hits; Vero cells, Shiga toxin protein synthesis inhibition reporter; AID 2315; inhibition, % at 38.7 µM; in the data active = inhibition mostly above about 28%, no sharp cut-off; inactive = mostly below about 43%
Pf growth 96h: inhibits malaria parasite growth, 96 h; P. falciparum luciferase reporter growth, 96 h; Potency, µM (series often up to 28.7 µM), actives largely listed as inhibitors; 320,000 compounds, 6.9% hits
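Readout is luminescence from an integrated firefly luciferase in P. falciparum. Red cells, 2% hematocrit and 0.05% parasitemia final, were cultured with compound through two parasite generations (96 hours) at 37 C, 5% CO2.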
Pf growth 48h: P. falciparum growth inhibition at 48 hours (one generation). P. falciparum luciferase growth in erythrocytes, 48 h. Potency, µM (top dose mostly 28.7 µM), most hits filed as inhibitors. 310,000 compounds, 5.9% hits. AID 504832
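First compound was added to culture medium, then infected red cells at 0.1% parasitemia and 2% hematocrit (final). After incubation at 37 C under 5% CO2, luciferase detection reagent was dispensed and light output recorded.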
CHX counter: counter-screen hit for Shiga toxin inhibitors, cycloheximide; max response, %; 300,000 compounds, 12% hits; AID 2314; cell reporter, cycloheximide protein synthesis inhibition counterscreen; in the data active = max response mostly above about 13%, no sharp cut-off; inactive = mostly below about 14%; note: read at 38.3 µM for the half of the compounds with a filed dose
HCMV inh: inhibitors of human cytomegalovirus | 410,000 compounds, 4.5% hits | activity change, negative = inhibition, % at 57.5 µM | HFF cells, HCMV-luciferase reporter, 72 h; active compounds read low; in the data active = activity change below about -60%; inconclusive = no clear call, values can overlap the other calls; inactive = above about -39%
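Human foreskin fibroblasts infected with luciferase-reporter HCMV at MOI 1 PFU/cell, compounds at two doses. Luciferase measured 72 h post infection; normalized to buffer-only basal and Salinomycin (10uM) controls.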
A number is an active result; . = inactive; ? = inconclusive; / = no result given; + = active, no number; [ ] = dose if it differs, or a comment. Unless noted, calls come from the whole dose curve; as a rule, active = well fitted inhibition curve with a large enough effect; inconclusive = small, poorly fitted or top-dose-only effect, or another doubt; inactive = no such curve, though single readings can be large or run the other way.

SMILES	HCV inhibitor	Shiga inhibitor	Pf growth 96h	Pf growth 48h	CHX counter	HCMV inh
Cc1ccc(-c2cc(C(=O)NCc3ccco3)c3ccccc3n2)s1	?	.	.	.	9.3	.
Cn1c(O)c(C(=Nc2ccccc2)SCc2ccccc2Cl)c(=O)n(C)c1=O	.	.	.	.	.	-64.9
CC(Sc1nc(N)cc(=O)[nH]1)C(=O)Nc1sc2c(c1C#N)CCCC2 (stereo unspecified)	?	.	?	.	.	-66.2
Cc1ccc2oc(=O)n(Cc3ccccc3Cl)c2c1	/	/	/	/	/	.
Cc1ccc(NC(=O)C(NC2CCCc3ccccc32)c2ccccc2)c([N+](=O)[O-])c1 (stereo unspecified)	?	+	?	13.1µM	22.3	.
COc1ccc(/C=N/Nc2nc(C)cc(-c3ccccc3)n2)c(OC)c1	?	.	?	.	.	.
CC(=O)N1CCc2cc(Br)cc(S(=O)(=O)N3CCC(C(=O)Nc4cccc(C)c4C)CC3)c21	/	/	/	/	/	.
COc1cccc(C2/C(=C(/O)c3ccc4c(c3)OCO4)C(=O)C(=O)N2CCN2CCOCC2)c1 (stereo unspecified)	.	.	?	.	9.6	-62
O=C(Nc1ccccc1Cl)c1ccc(-n2cccn2)c([N+](=O)[O-])c1	.	41.5	?	.	.	.
CN(CCC1CCCCO1)C(=O)CCc1nnc(CCCCc2ccccc2)o1 (stereo unspecified)	.	.	.	.	17	.
Cc1ccc(N/N=C/c2cccnc2)cc1	.	84	?	?	53	.
COc1ccccc1N(C)S(=O)(=O)c1ccc(C(=O)NCC2CCCCC2)cc1	?	/	?	13µM	/	.
CCN1CCN(S(=O)(=O)c2ccc(Cl)c(C(=O)N(C)Cc3cccc(Cl)c3Cl)c2)CC1	?	/	?	?	/	.
FC(F)(F)c1nnc2n1N=C(c1cccs1)CS2	?	.	.	.	.	.
O=C(c1ccccc1)N1CCN(c2cc(Cl)nc3cc(-c4cccc(Cl)c4)nn23)CC1	/	/	/	/	/	.
Cc1ccc(OCc2nc(C#N)c(N3CCCCC3)o2)cc1	.	.	.	?	18	.
CN1CCN(C(=O)C2CCN(S(=O)(=O)c3ccc4c(c3)oc(=O)n4C)CC2)CC1	.	.	.	.	.	.
C=C(C)C(=O)Nc1ccc2c(c1)OCCOCCOCCO2	.	.	.	.	.	.
COc1ccc(OCC(=O)NNC(=S)NC(=O)C2CCCCC2)cc1	/	.	?	.	.	.
Cc1ccc2nc(-c3ccccc3O)c(Nc3ccccc3C)n2c1	/	/	/	/	/	.
Cc1cc2ncn(C(=O)N3CCCCCC3)c2cc1C	.	+	7.38µM	.	18.7	.
CC1CCN(c2ncnc3ccccc23)CC1	11.2µM	.	.	.	.	-71.9
Cc1cccc(NS(=O)(=O)c2ccc3[nH]c(=O)[nH]c3c2)c1C	.	.	.	.	.	.
O=[N+]([O-])c1ccc(S(=O)(=O)N2CCN(c3ccnc4cc(Cl)ccc34)CC2)cc1	.	.	2.6µM	5.2µM	.	.
Cc1cccc(N2CCN(C(=O)C3CCCN(S(=O)(=O)c4cccc5nsnc45)C3)CC2)c1C (stereo unspecified)	/	/	/	/	/	.
SMILES	HCV inhibitor	Shiga inhibitor	Pf growth 96h	Pf growth 48h	CHX counter	HCMV inh
c1ccc2c(c1)NCCS2	.	80	.	.	47	.
COc1ccc(C(CNC(=O)c2ccc(-c3cccc(C(F)(F)F)c3)o2)N2CCOCC2)cc1 (stereo unspecified)	?	/	1.5µM	6.6µM	/	.
COc1ccc(N(C)S(=O)(=O)c2cccc(C(=O)Nc3nc(C)cs3)c2)cc1	?	/	?	13µM	/	.
O=C(OCC(=O)N1CCCC1=O)c1ccc(Cl)cc1[N+](=O)[O-]	.	/	.	.	/	.
Clc1ccc(-c2ccnc3nc(N4CCOCC4)nn23)c(Cl)c1	.	/	/	/	/	.
CCCCNc1nc2ccccc2nc1Cl	.	.	.	?	.	.
CCOC(=O)c1sc(NC(=O)c2cccc(S(=O)(=O)N3c4ccccc4CC3C)c2)cc1C (stereo unspecified)	3.98µM	.	?	2.94µM	.	.
COc1ccc(CNC(=O)c2cc(-c3cc(C)cc(C)c3O)n[nH]2)cc1	?	.	?	?	.	.
COCc1ccc(C(=O)N2CCCCC2C(=O)Nc2ccc(-n3nc(C)cc3C)cc2)o1 (stereo unspecified)	.	.	12µM	.	.	.
COc1ccccc1N1CC(C)(C)C(=O)N(C(=O)c2c(F)cccc2Cl)C1=S	.	.	?	?	.	.
O=C(Nc1ccc2c(c1)OC1(CCCC1)O2)C1CC1	.	.	.	?	17.0	.
Cc1ccccc1OCC(=O)Nc1ccc2c(c1)OCCO2	.	108	.	.	51	.
O=C(NC(C(=O)c1ccccc1)N1CCOCC1)c1cccs1 (stereo unspecified)	.	33.0	11.7µM	.	22.2	.
CS(=O)(=O)N(CC(=O)NCC1CCCO1)c1ccc(F)c(Cl)c1 (stereo unspecified)	.	.	/	.	.	-60.4
O=S1(=O)CC(N2CCC(c3ccccc3)CC2)CN1Cc1cn(Cc2ccc(C(F)(F)F)cc2)nn1 (stereo unspecified)	/	/	/	/	/	.
COc1ccc(/C=[N+](\[O-])C2N(c3ccccc3)C(=S)SC2(C)C)cc1OC (stereo unspecified)	.	.	.	.	.	.
CCOC(=O)C1(CCc2ccccc2)CCN(Cc2cccc3nccnc23)CC1	?	.	.	?	.	?
Nc1ccn(CC(=O)NCc2ccccc2)c(=O)n1	.	/	.	.	/	.
C#CCN(C[C@H]1[C@H](OC(=O)NC2CCCC2)[C@H](OC(=O)NC2CCCC2)C[C@@H](C(=O)OC)[C@H]1C(=O)OC)S(=O)(=O)c1ccc(C)cc1	/	/	/	/	/	.
COc1ccc(-c2nc3c4ccccc4n(CC(=O)Nc4cc(F)ccc4F)c(=O)n3n2)cc1	/	/	/	/	/	.
COCCn1c(C)cc(C(=O)COC(=O)/C=C/c2c(C)nn(C3CCS(=O)(=O)C3)c2Cl)c1C (stereo unspecified)	.	/	?	?	/	?
CCOC(=O)C1CCN(C(=O)CCn2c(=O)oc3ccccc32)CC1	/	/	/	/	/	.
Nc1ccc(C(=O)N/N=C/c2cn(Cc3ccccc3)c3ccccc23)cc1	.	.	?	.	17	/
Cc1csc(NC(=O)c2cc3ccccc3o2)n1	?	/	.	.	/	.
O=C(Oc1cccc(OC(=O)c2ccco2)c1)c1ccco1	.	.	14.7µM	.	.	.
SMILES	HCV inhibitor	Shiga inhibitor	Pf growth 96h	Pf growth 48h	CHX counter	HCMV inh
C=Cn1cc[n+](CC(=O)c2ccc(Cl)cc2)c1	.	/	?	?	.	.
COc1ccccc1/C=C/C=N/NC(=O)c1cc(-c2ccc(C)o2)[nH]n1	10µM	.	?	?	.	?
CCCCCCCCCCCCCCC[C@@H](O)[C@@H](N)CO	.	/	/	/	/	.
CC(=O)N1c2ccc(S(=O)(=O)NCC3CCC(C(=O)N4CCC(C)CC4)CC3)cc2CC1C (stereo unspecified)	.	.	.	.	.	.
COC(=O)c1ccc(COC(=O)c2ccc(N(C)C)cc2)cc1	.	65	/	.	41	.
CCOc1ccc(OCC)c(NC(=O)CN(C)S(=O)(=O)c2ccc3[nH]c(=O)oc3c2)c1	/	/	/	/	/	.
COc1ccc(-c2nc3ccc(C)cc3c(=O)o2)cc1OC	.	/	?	.	.	.

Screens deposited in PubChem by National Center for Advancing Translational Sciences (NCATS).
